Laboratory results: PubChem BioAssay (NCATS)
“And” between values parts separate entries of the source, which are not always exact repeats. Equal values may be shown once. Inconclusive results are not listed. Where a call stands in place of a potency, no number is given. The source made the active and inactive calls. Calls come from the whole dose curve; as a rule, active = well fitted curve in the direction sought with a large enough effect; inconclusive = small, poorly fitted or top-dose-only effect, or another doubt; inactive = no such curve, though single readings can be large; an effect the other way counts as inactive or inconclusive.

assay: qHTS assay to identify small molecule inhibitors of chordoma cells - UCH-2 (AID 1259356); details: UCH-2 chordoma viability, CellTiter-Glo ATP luminescence, 48 h; series mostly up to 46.1 µM

Row | SMILES | outcome
1 | CC(C)NCC(O)COc1cccc2[nH]ccc12 (centres undefined) | inactive
2 | O=C(NCCN1CCOCC1)c1ccc(Cl)cc1 | inactive
3 | CC(=O)c1ccc(S(=O)(=O)NC(=O)NC2CCCCC2)cc1 | inactive
4 | O=C(O)CCc1nc(-c2ccccc2)c(-c2ccccc2)o1 | inactive
5 | NCCS | inactive
6 | CCCCC1C(=O)N(c2ccccc2)N(c2ccccc2)C1=O | inactive
7 | Cc1cnc(C(=O)O)c[n+]1[O-] | inactive
8 | CCN1CCC[C@H]1CNC(=O)c1cc(S(N)(=O)=O)ccc1OC | inactive
9 | CC(=O)O[C@]1(C(C)=O)CC[C@H]2[C@@H]3C=C(Cl)C4=CC(=O)[C@@H]5C[C@@H]5[C@]4(C)[C@H]3CC[C@@]21C | inactive
10 | O=C1NC(=O)C(c2ccccc2)(c2ccccc2)N1 | inactive
11 | CC[C@]1(O)C[C@@H]2CN(CCc3c([nH]c4ccccc34)[C@@](C(=O)OC)(c3cc4c(cc3OC)N(C)[C@H]3[C@@](O)(C(=O)OC)[C@H](OC(C)=O)[C@]5(CC)C=CCN6CC[C@]43[C@@H]65)C2)C1 | inactive
12 | CCn1cc(C(=O)O)c(=O)c2ccc(C)nc21 | inactive
13 | O=C1NCC2(CCN(CCc3ccccc3)CC2)O1 | inactive
14 | Clc1ccc(Cn2c(CN3CCCC3)nc3ccccc32)cc1 | inactive
15 | CCN(CC)CCNC(=O)c1ccc(N)cc1 | inactive

assay: P-glycoprotein substrates identified in KB-3-1 adenocarcinoma cell line, qHTS therapeutic library screen (AID 1346986); details: KB-3-1 parental cells viability, CellTiter-Glo, 72 h; series mostly up to 44.5 µM; note: nearly all actives have a fitted effect of over 60% in size
Procedure, shortened: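 In 1536-well format, 500 cells/well received pinned compound titrations and were incubated 72 h, 5% CO2. Viability was read by CellTiter-Glo; cytotoxic if AC50 < 10 uM and efficacy >50%.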

Row | SMILES | Potency
16 | CCOC(=O)O[C@]1(C(=O)OCCl)CC[C@@H]2[C@H]3CCC4=CC(=O)C=C[C@]4(C)[C@@H]3[C@@H](O)C[C@@]21C | inactive
17 | CC(=O)CCCCn1c(=O)c2c(ncn2C)n(C)c1=O | inactive
18 | O=C(O)CCc1nc(-c2ccccc2)c(-c2ccccc2)o1 | inactive
19 | Cc1cnc(C(=O)O)c[n+]1[O-] | inactive
20 | CCN1CCC[C@H]1CNC(=O)c1cc(S(N)(=O)=O)ccc1OC | inactive
21 | CCN(CC)CCNC(=O)c1ccc(N)cc1 | inactive

assay: P-glycoprotein substrates identified in KB-8-5-11 adenocarcinoma cell line, qHTS therapeutic library screen (AID 1346987); details: KB-8-5-11 (P-gp overexpressing) viability, CellTiter-Glo, 72 h; series mostly up to 44.5 µM; note: nearly all actives have a fitted effect of over 65% in size; note: potency is the fitted concentration of half-maximal effect
Procedure, shortened: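 Luminescence from CellTiter-Glo, read 5 min after addition, quantified survival of KB-8-5-11 (P-gp-overexpressing) cells exposed to compounds for 72 h. AC50 was derived from concentration-response curves.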

Row | SMILES | Potency
22 | O=C(O)c1cc(-c2ccccc2)nc2ccccc12 | inactive
23 | CCCNC(=O)NS(=O)(=O)c1ccc(Cl)cc1 | inactive
24 | CN(C)CCC(c1ccccc1)c1ccccn1 (centres undefined) | inactive
25 | CCN(CC)C(=O)c1ccc(O)c(OC)c1 | inactive
26 | COC(=O)[C@@H]1[C@H]2C[C@H]3c4[nH]c5ccccc5c4CCN3C[C@@H]2CC[C@@H]1O | inactive
27 | CC(=O)N[C@@H](CS)C(=O)O | inactive
28 | CCN(CC)CCOC(=O)c1ccc(N)cc1 | inactive
29 | CCOC(=O)O[C@]1(C(=O)OCCl)CC[C@@H]2[C@H]3CCC4=CC(=O)C=C[C@]4(C)[C@@H]3[C@@H](O)C[C@@]21C | inactive
30 | OC[C@@H](O)[C@H](O)[C@H](O)[C@@H](O)CO | inactive
31 | Cc1cccc(C)c1OCC(C)N (centres undefined) | inactive
32 | CC1=C(/C=C/C(C)=C/C=C/C(C)=C/C(=O)Nc2ccc(O)cc2)C(C)(C)CCC1 | 23.1 µM (active)
33 | COc1ccccc1N1CCN(CCCNc2cc(=O)n(C)c(=O)n2C)CC1 | inactive
34 | NC(N)=Nc1nc(CSCC/C(N)=N/S(N)(=O)=O)cs1 | inactive
35 | CC(=O)CCCCn1c(=O)c2c(ncn2C)n(C)c1=O | inactive
36 | C[N+]1(C)[C@@H]2CC(OC(=O)[C@H](CO)c3ccccc3)C[C@H]1[C@H]1O[C@@H]12 (some centres undefined) | inactive
37 | O=C(O)Cc1cccc2ccccc12 | inactive
38 | O=c1[nH]cnc2c1ncn2[C@H]1CC[C@@H](CO)O1 | inactive
39 | C[C@@H](O)[C@H]1C(=O)N2C(C(=O)O)=C(S[C@@H]3CN[C@H](C(=O)N(C)C)C3)[C@H](C)[C@H]12 | inactive
40 | CC(C)NCC(O)COc1cccc2[nH]ccc12 (centres undefined) | inactive
41 | O=C(NCCN1CCOCC1)c1ccc(Cl)cc1 | inactive
42 | CC(=O)c1ccc(S(=O)(=O)NC(=O)NC2CCCCC2)cc1 | inactive
43 | O=C(O)CCc1nc(-c2ccccc2)c(-c2ccccc2)o1 | inactive
44 | NCCS | inactive
45 | CCCCC1C(=O)N(c2ccccc2)N(c2ccccc2)C1=O | inactive
46 | Cc1cnc(C(=O)O)c[n+]1[O-] | inactive
47 | CCN1CCC[C@H]1CNC(=O)c1cc(S(N)(=O)=O)ccc1OC | inactive
48 | O=C1NC(=O)C(c2ccccc2)(c2ccccc2)N1 | inactive
49 | CC[C@]1(O)C[C@@H]2CN(CCc3c([nH]c4ccccc34)[C@@](C(=O)OC)(c3cc4c(cc3OC)N(C)[C@H]3[C@@](O)(C(=O)OC)[C@H](OC(C)=O)[C@]5(CC)C=CCN6CC[C@]43[C@@H]65)C2)C1 | 5.8 µM (active) and 5.17 µM (active) and 1.16 µM (active)
